Our source for the composite z-score, composite Z-score and z-score values is PubChem BioAssay.

For one assay, the target named is Albumin (Bos taurus) (UniProt P02769). The assay can be described thus: bovine serum albumin binders on microarray, profiling panel, artefact control for SMM control protein annotation, biochemical, small-molecule microarray, Alexa647 label, 635/667 nm fluorescence (AID 1118).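 Also: score merges 667 nm emission intensity and signal-to-noise per printed compound spot.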 The note with it: BSA-A647 binding, fluorescence 635 nm, higher = more signal.
Chain of Albumin (Bos taurus) (P02769 whole entry, looked up): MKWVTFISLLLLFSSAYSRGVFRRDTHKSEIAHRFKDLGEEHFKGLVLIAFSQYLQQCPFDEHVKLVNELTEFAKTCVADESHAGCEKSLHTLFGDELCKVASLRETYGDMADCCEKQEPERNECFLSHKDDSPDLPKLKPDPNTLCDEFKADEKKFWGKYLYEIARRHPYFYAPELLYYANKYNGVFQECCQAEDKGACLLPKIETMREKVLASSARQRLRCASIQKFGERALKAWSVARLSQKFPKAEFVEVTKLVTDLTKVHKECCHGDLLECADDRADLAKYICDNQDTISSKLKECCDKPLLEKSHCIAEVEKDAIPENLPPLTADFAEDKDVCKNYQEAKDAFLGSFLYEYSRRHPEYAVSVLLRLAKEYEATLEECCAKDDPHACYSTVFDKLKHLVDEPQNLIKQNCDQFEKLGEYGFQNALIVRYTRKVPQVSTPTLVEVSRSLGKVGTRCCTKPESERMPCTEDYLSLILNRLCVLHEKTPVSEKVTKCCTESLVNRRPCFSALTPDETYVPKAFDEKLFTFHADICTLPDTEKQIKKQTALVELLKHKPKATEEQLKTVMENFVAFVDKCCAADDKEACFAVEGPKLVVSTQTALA
Assay [1] in a line: small-molecule microarray binders of probe aXIP, primary screen, biochemical, NeuroSMM set, 635/667 nm fluorescence (AID 1119).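 Also: probe is the protein aXip251-270 applied at 1 µg/mL to compound-printed slides; binding of probe to printed compounds measured as 667 nm fluorescence plus signal to noise.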 Conditions: higher = more signal, called active from +8 up or from −8 down.
Assay [2] can be described thus: small-molecule binders of probe aNOTCH3, primary screen, biochemical, small-molecule microarray, 635/667 nm fluorescence (AID 1120).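 Also: probe is a biotin-tagged antibody raised against NOTCH3 rather than NOTCH3 protein; score merges spot fluorescence near 667 nm with spot signal to noise.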 The note with it: higher = more signal.
The nature of assay [3]: small-molecule binders of probe aNOTCH2, primary screen, biochemical, small-molecule microarray, 635/667 nm fluorescence (AID 1121).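 Also: score merges feature fluorescence read at 667 nm with its signal to noise.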 The note with it: higher = more signal.
Assay [4] deals with Carbonic anhydrase 2 (Homo sapiens) (UniProt P00918). The assay can be described thus: CAII small-molecule binders, profiling panel, biochemical, small-molecule microarray, Alexa647-labelled CAII (AID 1122). Conditions: CAII-A647 binding fluorescence, higher = more signal.
A short description of assay [5]: COS7 lysate on small-molecule microarray, probe aHis, 635 nm (AID 1123).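 Also: z-score combines 667nm fluorescence intensity with signal-to-noise per printed compound spot.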 The note with it: COS7 cell lysate, fluorescence, higher = more signal.
The nature of assay [6]: compound binding in COS7 lysate, probe aLAP1, primary screen, cell lysate, small-molecule microarray (AID 1124).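 Also: lysate comes from COS7 cells expressing LAP1 and is applied at 0.3 µg/mL; score merges spot fluorescence near 667 nm with signal-to-noise over triplicate slides.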 Conditions: probe aLAP1, fluorescence, higher = more signal.
For another assay, the system named is Sam68 (KHDRBS1). In words: Sam68 small-molecule binders, primary screen, biochemical, small-molecule microarray, 635 nm fluorescence (AID 1125).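 Also: score merges 667 nm channel intensity with signal to noise over triplicate slides.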 Conditions: small-molecule microarray binding, higher = more signal.
The subject of assay [7] is Chordin-like protein 2 (CHRDL2). In words: CHRDL2 small-molecule binders, primary screen, biochemical, small-molecule microarray, 635 nm fluorescence (AID 1126).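 Also: printed compound slides probed with Chrdl2 protein at 4 µg/mL for 1 h at 4 C; score merges 667 nm emission intensity with signal to noise over three replicate slides.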 The note with it: small-molecule microarray binding, fluorescence 635 nm; higher = more signal.
Assay [8] deals with Concanavalin-A (Canavalia ensiformis) (UniProt P02866). The assay can be described thus: ConA small-molecule binders, primary screen, artefact control for SMM control protein annotation, biochemical, small-molecule microarray, Alexa647 label, 635 nm (AID 1127).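 Also: z combines 667 nm emission intensity with signal-to-noise across three replicate slides.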 Conditions: ConA-A647 binding fluorescence, higher = more signal.
Chain of Concanavalin-A (Canavalia ensiformis) (P02866 whole entry, looked up): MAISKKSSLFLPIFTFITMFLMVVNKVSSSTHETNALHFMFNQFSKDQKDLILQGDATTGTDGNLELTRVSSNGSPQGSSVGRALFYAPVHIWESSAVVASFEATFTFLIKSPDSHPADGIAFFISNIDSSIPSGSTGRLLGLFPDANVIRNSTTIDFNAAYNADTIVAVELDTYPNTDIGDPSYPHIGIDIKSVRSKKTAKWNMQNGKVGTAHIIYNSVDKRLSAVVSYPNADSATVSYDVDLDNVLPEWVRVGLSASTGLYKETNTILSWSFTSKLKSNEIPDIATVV
The nature of assay [9]: anti-His antibody binders, primary screen, artefact control for SMM control protein annotation, biochemical, small-molecule microarray, 635 nm fluorescence (AID 1128).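 Also: score merges feature fluorescence with signal-to-noise for each printed compound spot.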 The note with it: anti-His Alexa647 antibody binding, higher = more signal.
Assay [10] relates to Human papillomavirus type 1a E7 protein (residues 1-88). In words: HPV1a E7 small-molecule binders, primary screen, biochemical, small-molecule microarray, residues 1-88, 635 nm (AID 1129). The note with it: small-molecule microarray binding, fluorescence 635 nm; higher = more signal.
Assay [11] deals with Focal adhesion kinase 1 (Homo sapiens) (UniProt Q05397). In words: small-molecule microarray binders of FAK, primary screen, biochemical, 635/667 nm fluorescence, BSA, DTT (AID 1130).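 Also: composite of spot emission at 667 nm and signal to noise over triplicate slides.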 The note with it: PTK2 binding, 635 nm fluorescence, higher = more signal.
Chain of Focal adhesion kinase 1 (Homo sapiens) (Q05397 whole entry, looked up): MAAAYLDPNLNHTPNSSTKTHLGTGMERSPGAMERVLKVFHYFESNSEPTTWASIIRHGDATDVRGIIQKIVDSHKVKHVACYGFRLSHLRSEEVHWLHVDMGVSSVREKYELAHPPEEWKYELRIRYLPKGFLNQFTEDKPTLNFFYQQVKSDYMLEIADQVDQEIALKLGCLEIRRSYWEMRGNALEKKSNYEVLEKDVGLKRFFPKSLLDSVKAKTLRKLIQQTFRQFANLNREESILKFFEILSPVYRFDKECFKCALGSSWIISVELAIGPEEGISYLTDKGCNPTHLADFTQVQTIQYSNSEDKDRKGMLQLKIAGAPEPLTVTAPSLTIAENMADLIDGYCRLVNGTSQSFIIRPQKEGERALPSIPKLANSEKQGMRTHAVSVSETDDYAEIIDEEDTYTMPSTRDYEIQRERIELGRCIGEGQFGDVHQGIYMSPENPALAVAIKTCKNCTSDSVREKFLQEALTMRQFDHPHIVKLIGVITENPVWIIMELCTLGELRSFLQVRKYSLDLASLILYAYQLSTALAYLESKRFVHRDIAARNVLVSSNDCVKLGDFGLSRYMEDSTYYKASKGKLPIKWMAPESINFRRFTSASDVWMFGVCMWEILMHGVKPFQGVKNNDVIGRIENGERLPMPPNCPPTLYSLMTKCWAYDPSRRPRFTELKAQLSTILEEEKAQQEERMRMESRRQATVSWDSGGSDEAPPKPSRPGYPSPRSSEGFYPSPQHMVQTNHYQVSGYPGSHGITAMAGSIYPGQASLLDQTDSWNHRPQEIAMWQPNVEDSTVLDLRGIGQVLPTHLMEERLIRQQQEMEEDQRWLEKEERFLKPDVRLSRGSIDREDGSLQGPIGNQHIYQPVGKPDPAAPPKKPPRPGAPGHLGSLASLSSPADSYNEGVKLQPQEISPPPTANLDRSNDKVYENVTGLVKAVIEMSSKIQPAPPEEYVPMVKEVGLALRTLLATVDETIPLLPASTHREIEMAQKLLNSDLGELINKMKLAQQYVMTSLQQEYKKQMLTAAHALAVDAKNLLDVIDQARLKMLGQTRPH
Assay [12] concerns Fibrinogen (Alexa647-labelled). The assay can be described thus: fibrinogen binders on compound microarrays, profiling panel, artefact control for SMM control-protein annotation, biochemical, small-molecule microarray, 635/667 nm fluorescence (AID 1131).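 Also: z-score merges 667 nm fluorescence with per-spot signal-to-noise over triplicate slides.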 Conditions: fibrinogen-A647 binding fluorescence, higher = more signal.
Assay [13] has as its target Follistatin (Homo sapiens) (UniProt P19883). In words: follistatin binders on small-molecule microarrays, primary screen, biochemical, small-molecule microarray, 635/667 nm fluorescence (AID 1132). The note with it: FST binding, 635 nm fluorescence, higher = more signal.
Assay [14] deals with Fibroblast growth factor 2 (Homo sapiens) (UniProt P09038). The assay can be described thus: FGF2 binders on small-molecule microarrays, primary screen, biochemical, small-molecule microarray, 635/667 nm fluorescence (AID 1133). Conditions: small-molecule microarray binding, FGF2, fluorescence 635/667; higher = more signal.
Chain of Fibroblast growth factor 2 (Homo sapiens) (P09038 whole entry, looked up): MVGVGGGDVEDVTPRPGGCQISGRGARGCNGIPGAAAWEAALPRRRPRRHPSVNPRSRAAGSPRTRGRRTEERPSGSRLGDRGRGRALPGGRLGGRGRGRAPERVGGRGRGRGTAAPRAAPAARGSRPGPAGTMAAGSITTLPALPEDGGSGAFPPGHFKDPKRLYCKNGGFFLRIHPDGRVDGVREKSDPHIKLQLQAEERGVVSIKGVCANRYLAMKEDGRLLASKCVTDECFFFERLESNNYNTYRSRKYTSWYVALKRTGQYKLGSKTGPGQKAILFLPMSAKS
Assay [15] can be described thus: mitochondrial membrane potential change in A549 cells, profiling panel, cell-based, JC-1 fluorescence, basal, 24 h, 100 nL (AID 1138).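 Also: A549 lung adenocarcinoma cells under basal conditions with no added stimulus; test concentration not given here.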 The note with it: higher = more signal.
Another assay has as its system Lefty1. In words: Lefty1 binders on small-molecule microarrays, primary screen, biochemical, small-molecule microarray, 635/667 nm fluorescence (AID 1139). Conditions: small-molecule microarray binding, fluorescence 635/667; higher = more signal.
Assay [16] relates to wheat germ agglutinin (Triticum aestivum), Alexa647-labelled. The assay can be described thus: wheat germ agglutinin binders on compound microarrays, profiling panel, artefact control for SMM control-protein annotation, biochemical, small-molecule microarray, 635/667 nm fluorescence (AID 1140).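 Also: score merges 667 nm feature emission with signal to noise over triplicate slides.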 The note with it: WGA-A647 binding, 635 nm fluorescence, higher = more signal.
In assay [17] the target is Luciferin 4-monooxygenase (Photinus pyralis) (UniProt P08659). The assay can be described thus: firefly luciferase enzyme inhibitors, primary screen, biochemical, luminescence, purified enzyme, 2006 set (AID 1141).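 Also: cell-free assay with purified firefly luciferase at 100 ng per well in PBS; test concentration not given here.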 The note with it: SteadyGlo luminescence, 30 min, higher = more signal, called active from +8 up or from −8 down.
Chain of Luciferin 4-monooxygenase (Photinus pyralis) (P08659 whole entry, looked up): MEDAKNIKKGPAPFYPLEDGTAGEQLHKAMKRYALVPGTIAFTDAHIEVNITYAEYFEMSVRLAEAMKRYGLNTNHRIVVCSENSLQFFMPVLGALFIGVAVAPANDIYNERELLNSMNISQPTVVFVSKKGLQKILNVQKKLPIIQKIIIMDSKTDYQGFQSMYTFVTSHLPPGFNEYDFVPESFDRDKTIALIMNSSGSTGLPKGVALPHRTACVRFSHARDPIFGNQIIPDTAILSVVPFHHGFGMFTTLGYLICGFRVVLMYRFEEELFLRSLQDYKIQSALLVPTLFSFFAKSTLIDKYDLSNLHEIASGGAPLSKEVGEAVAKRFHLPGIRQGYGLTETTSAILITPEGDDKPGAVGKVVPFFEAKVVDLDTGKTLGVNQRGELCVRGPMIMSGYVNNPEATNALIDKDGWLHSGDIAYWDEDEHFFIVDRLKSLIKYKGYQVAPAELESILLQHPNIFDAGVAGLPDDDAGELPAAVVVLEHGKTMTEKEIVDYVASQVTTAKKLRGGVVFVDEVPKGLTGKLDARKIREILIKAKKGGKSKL

The source made the active and inactive calls.

Chain of Follistatin (Homo sapiens) (P19883 whole entry, looked up): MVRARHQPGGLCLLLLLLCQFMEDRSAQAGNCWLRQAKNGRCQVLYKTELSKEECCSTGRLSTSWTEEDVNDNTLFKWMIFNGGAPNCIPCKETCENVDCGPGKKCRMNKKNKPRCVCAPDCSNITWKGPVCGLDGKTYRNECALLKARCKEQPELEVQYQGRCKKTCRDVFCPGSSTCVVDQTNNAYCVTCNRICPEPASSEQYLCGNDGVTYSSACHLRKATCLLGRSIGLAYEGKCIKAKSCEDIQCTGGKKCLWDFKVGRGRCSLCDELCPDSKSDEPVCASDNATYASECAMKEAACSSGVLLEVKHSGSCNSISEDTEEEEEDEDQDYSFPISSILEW

For `COC(=O)CC=C[C@@H](C)[C@@H](C=NOC[C@@H](O)COCc1ccco1)NS(=O)(=O)c1ccc(C)cc1`, the composite z-score with Albumin (Bos taurus) was -1.17; in assay [2] it was -0.169; in assay [3], -0.0854; in assay [4], -0.485; in [5], -1.36; in assay [6], -0.504. In addition, the composite z-score is -0.866 with Sam68 (KHDRBS1); 1.52 in assay [7]; -2.76 in assay [8]; 0.13 in assay [9]; -1.94 in [10]; -0.432 in [11]. In addition, the composite z-score in assay [12] is -1.03; in assay [13] it was 1.29; in assay [14] it was 0.542; in the assay with Lefty1 it was 0.915; in assay [16], -0.681. The composite Z-score in assay [1] was -0.553 (inactive). Besides, the z-score is -0.383 in assay [15] and 0.167 (inactive) in assay [17].
Consider `COc1cccc([C@H]2Oc3ccc(OC)cc3C(=NO[C@@H](C)c3cc(-c4c(C)cc(C)cc4C)no3)[C@@H]2O)c1`, for which the composite z-score with Albumin (Bos taurus) is -1.31; in assay [2], -0.305; in assay [3], -0.155; in [4], 0.108; in assay [5] it was -0.552; in assay [6] it was 0.843. Besides, the composite z-score in the assay with Sam68 (KHDRBS1) was -0.156; in assay [7], -0.861; in assay [8], -1.57; in assay [9] it was -0.314; in assay [10], -0.358; in assay [11], -0.364. Further, the composite z-score was -1.51 in assay [12]; -2.57 in assay [13]; -2.11 in assay [14]; -2.4 in the assay on Lefty1; -0.52 in assay [16]. In assay [1], the composite Z-score was -0.238 (inactive). In addition, the results for the z-score in assay [15] and in assay [17] were 0.611 and 0.995 (inactive), respectively.
`CC(=O)OC[C@H]1O[C@@H](ON=C(C)CCN2CCCCc3nc(C)c(C)cc32)[C@H](OC(C)=O)[C@@H](OC(C)=O)[C@@H]1OC(C)=O`: the composite z-score in the assay with Albumin (Bos taurus) was 0.536; in assay [2], 0.0282; in assay [3] it was -0.115; in assay [4], 0.163; in [5], 0.773; in [6], -0.0796. Further, the composite z-score in the assay on Sam68 (KHDRBS1) is 1.29; in assay [7], 1.27; in [8], 0.289; in assay [9], 0.914; in assay [10], 0.329; in [11], -0.0665. The composite z-score is 0.736 in assay [12]; 0.89 in assay [13]; 1.14 in assay [14]; 1.17 in the assay on Lefty1; 0.162 in assay [16]. Further, in assay [1], the composite Z-score is -0.288 (inactive). Besides, the z-score in [15] is -0.66; in assay [17], 0.949 (inactive).
For the compound `COc1ccc(OC[C@H]2CN3[C@@H](CC[C@@H](C)[C@@H]3c3ccc(Br)cc3)C(=O)O2)cc1`, the composite z-score with Albumin (Bos taurus) was 0.197; in assay [2], -0.25; in assay [3] it was -0.13; in [4] it was -0.657; in assay [5] it was -0.239; in assay [6] it was 0.254. Besides, the composite z-score with Sam68 (KHDRBS1) was 0.592; in assay [7], 0.464; in [8], 0.297; in assay [9], 0.0994; in assay [10], -0.023; in assay [11] it was -0.305. Further, the composite z-score in [12] is -0.0163; in assay [13], 0.385; in assay [14] it was 0.042; in the assay with Lefty1, 0.664; in assay [16], -0.108. Further, in assay [1], the composite Z-score is 0.281 (inactive). The z-score in assay [15] was -0.124; in assay [17], -1.55 (inactive).
Take `COc1ccc(COC(=O)NN=C2C[C@@H](O)[C@@H](O)[C@@H]3[C@@H]4C(=O)N(Cc5ccccc5)C(=O)[C@@H]4CC[C@@H]23)cc1`: the composite z-score with Albumin (Bos taurus) was -0.0233; in assay [2], -0.0362; in assay [3], -0.182; in [4] it was -0.359; in assay [5] it was 0.275; in [6] it was -0.23. Besides, the composite z-score in the assay with Sam68 (KHDRBS1) was determined as 0.389; in assay [7] it was 0.172; in assay [8], 0.0738; in assay [9], 0.57; in assay [10], 0.343; in [11], 0.0398. The composite z-score in assay [12] is -0.113; in assay [13], 0.364; in assay [14], 0.164; with Lefty1, 0.292; in assay [16], -0.0049. Besides, the composite Z-score in [1] is -0.185 (inactive). Also, the z-score is 0.485 in assay [15] and 0.778 (inactive) in assay [17].
